Only some compounds are listed: those with a hit (about 5.4% of all), similar ones and a draw of the others.
ALR inh = human ALR oxidase inhibition via reduced H2O2; purified ALR, DTT oxidation, H2O2 HRP-luminol luminescence; inhibition, % (test concentration not listed); 290,000 tested, 3.8% active; AID 485317;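 active = mean replicate inhibition above about 79%, with every replicate also reaching it, limit read from the data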
Target sequence (P55789 whole entry, looked up): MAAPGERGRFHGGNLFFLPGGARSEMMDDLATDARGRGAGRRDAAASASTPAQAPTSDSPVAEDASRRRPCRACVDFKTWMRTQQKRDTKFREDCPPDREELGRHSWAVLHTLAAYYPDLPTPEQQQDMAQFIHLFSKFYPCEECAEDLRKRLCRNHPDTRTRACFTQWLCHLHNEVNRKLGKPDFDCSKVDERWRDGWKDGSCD
aDG glyco up = increases alpha dystroglycan glycosylation; Pro5-aDG cells, alpha-DG glycosylation AlphaScreen (IIH6); 0% Pro5, 100% B10-LARGE cell signal; AID 624168; 360,000 tested, 0.22% active; activation, % at 10 µM;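 active = activation of at least 8% versus controls, or a plate z-score of at least 8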;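 also: Pro5 are CHO cells carrying HIG-tagged alpha-DG that lacks glycosylation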
APOBEC3G inh = blocks human APOBEC3G single-stranded DNA deamination; Q9HC16; recombinant A3G, ssDNA deamination FAM/TAMRA fluorescence; 330,000 tested, 0.28% active; AID 493012; inhibition, % at 20 µM;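 active = inhibition of at least 40% at 20 µM, with no more than 30% in the related APOBEC3A deaminase screen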
APOBEC3A inh = human APOBEC3A DNA deaminase inhibition; recombinant A3A, FAM/TAMRA ssDNA deamination fluorescence; inhibition, % at 20 µM; P31941; 330,000 tested, 0.41% active;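 active = at least 40% inhibition at 20 µM here, with at most 30% in a related deaminase screen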
Target sequence (P31941 whole entry, looked up): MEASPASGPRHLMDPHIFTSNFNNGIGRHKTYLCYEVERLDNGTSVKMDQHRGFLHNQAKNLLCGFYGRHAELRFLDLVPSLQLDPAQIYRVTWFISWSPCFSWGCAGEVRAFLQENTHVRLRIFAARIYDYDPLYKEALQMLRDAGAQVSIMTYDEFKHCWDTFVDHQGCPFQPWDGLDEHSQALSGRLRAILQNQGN
PHOSPHO1 block = inhibitors of human PHOSPHO1 phosphatase. inhibition, % at 13.3 µM. 290,000 tested, 1.1% active. Q8TCT1. recombinant PHOSPHO1, absorbance phosphatase assay; in the data active = inhibition above about 60%
rCAG RNA binder = binds r(CAG) RNA repeats; r(CAG) RNA repeat, TO-PRO-1 dye displacement fluorescence; inhibition, % at 3 µM; 370,000 tested, 1.3% active; AID 651821;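 active = inhibition above the plate cutoff, the mean of all test compounds on that plate plus 3 SD, cut at about 35% in these data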;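 also: higher means more dye released from RNA so lower well fluorescence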
Hits are given with their value; – = inactive; · = no result given.

SMILES	ALR inh	aDG glyco up	APOBEC3G inh	APOBEC3A inh	PHOSPHO1 block	rCAG RNA binder
CC1CCN(C(c2ccc(N(C)C)cc2)c2nnnn2Cc2ccccc2)CC1 (configuration not stated)	·	–	–	–	69	–
Cc1cc(C)c(N2C(=O)CC(Sc3ccccc3N)C2=O)c(C)c1 (configuration not stated)	·	–	·	·	·	–
O=C(CCNC(=O)C1CCN(S(=O)(=O)c2ccc(F)cc2)CC1)NCCc1ccc(Cl)cc1	–	–	–	–	64	–
COc1ccc(N2CCN(C(=O)c3ccc(Br)o3)CC2)cc1	84	–	–	–	–	–
CCCCNS(=O)(=O)c1ccc2nc(SCC(=O)Nc3ccccc3)[nH]c2c1	–	–	–	–	–	–
CCc1nc2c(OCc3cccc(Cl)c3)cccn2c1N(C)C(=O)CC(C)C	·	–	·	·	·	–
C=CCNC(=O)c1ccc(Cn2c(=S)[nH]c3cc4c(cc3c2=O)OCO4)cc1	–	–	–	–	–	–
Cc1cc(C(=O)NN=C2CCCC2)c2ccccc2n1	·	–	–	–	·	–
CCn1c(-c2cc(Br)ccc2O)n[nH]c1=S	98.1	–	–	–	·	–
O=C1CSC(c2ccc([N+](=O)[O-])cc2)N1c1ccccc1 (configuration not stated)	98	–	–	–	–	–
CCC(CC)c1nnc(NC(=O)C23CC4CC(CC(NC(C)=O)(C4)C2)C3)s1	–	–	–	–	–	–
CCCOc1ccc(C(=O)Nc2ccc(S(=O)(=O)Nc3cc(C)nc(C)n3)cc2)cc1	96	–	–	–	–	–
CCOC(=O)Cc1c(-c2cccc(Cl)c2)nc2c3ccccc3ccn12	·	–	·	·	·	–
O=C(CSc1nc2ccccc2n1CCc1ccccc1)NC1CCS(=O)(=O)C1 (configuration not stated)	–	–	–	–	97.4	–
CC(=O)c1cc(-c2ccc(Cl)c(Cl)c2)c(=O)n2c1CCC2	·	·	·	·	·	–
Cc1cc(O)c(C(=O)/C=C/c2ccccc2)c(=O)o1	–	–	–	–	–	–
O=c1[nH]c2ccc(NC(=S)Nc3ccc(F)cc3)cc2[nH]1	89.9	–	–	–	–	–
COc1ccccc1C(O)(C(=O)NNc1cccc(C)c1)c1ccccc1OC	95	–	–	–	–	–
CCN(CC)S(=O)(=O)c1ccc(NS(=O)(=O)c2ccc3oc(=O)[nH]c3c2)cc1	·	–	–	–	–	–
CCOC(=O)/C(=N\Nc1ccccc1Cl)N(C)C1CCCCC1	98.5	–	–	–	–	–
CN(C)CCC(=O)N1c2ccccc2Sc2ccc(C(F)(F)F)cc21	98	–	–	–	–	–
Cc1oc(-c2ccccc2Cl)nc1CS(=O)(=O)CC(=O)NC(C)c1ccccc1 (configuration not stated)	–	–	–	–	–	–
O=C(Nc1nnc(S(=O)(=O)N2CCOCC2)s1)c1ccc(Cl)cc1	–	–	–	–	–	–
c1ccc(CN(Cc2ccccc2)c2nn[nH]n2)cc1	–	–	–	–	–	–
O=C(CSc1ncccc1-c1nc2ccccc2[nH]1)N1CCN(c2ccccc2F)CC1	–	–	–	–	88	–
SMILES	ALR inh	aDG glyco up	APOBEC3G inh	APOBEC3A inh	PHOSPHO1 block	rCAG RNA binder
COc1ccccc1CN1CC(C(=O)N(C)CCc2nc3ccc(F)cc3[nH]2)CCC1=O (configuration not stated)	–	–	–	–	64	–
COc1ccc(C#CCN(Cc2ccc(OC)cc2OC)C(N)=NC(=O)CCc2ccccc2)cc1	·	·	·	·	·	–
COC(=O)C1=C(C)N(Cc2ccc(C(F)(F)F)cc2)C(=NCc2cccc(C(F)(F)F)c2)NC1c1ccccc1C(F)(F)F (configuration not stated)	·	·	·	·	·	–
COc1ccc(C(=O)OCc2cc3cccc(C)c3[nH]c2=O)cc1	–	–	–	–	–	–
CC(C)(C)N1Cc2nnn(Cc3ccccc3)c2-c2cc(N3CCCC3)ccc2S1(=O)=O	·	·	·	·	·	–
NC(=O)CSc1cn(CCNC(=O)c2cccs2)c2ccccc12	98	–	–	–	–	–
CCN(CC)CCN1CCn2c3c(c4cc(C)ccc42)CCCC31 (configuration not stated)	99	–	–	–	–	–
Cc1ccccc1-n1c(=S)[nH]c2nc3c(cc2c1=O)CCCC3	98	–	–	–	–	–
O=S(=O)(Nc1cccc2c1CCCC2)c1ccc(Cl)cc1	84.2	–	–	–	–	–
CC(Oc1ccccc1F)C(=O)NNC(=O)C1CC(=O)N(c2ccc3c(c2)OCCO3)C1 (configuration not stated)	–	–	–	–	·	–
O=C(Nc1cc(Cl)ccc1F)C1CCCN(c2nnc(-n3cccc3)s2)C1 (configuration not stated)	·	·	·	·	·	–
Cc1ccc(Sc2ncnc3onc(C)c23)cc1	99.2	–	–	–	–	–

From PubChem BioAssay
